aSyn 5UTR inh = MLPCN primary screen, SNCA 5' untranslated region | inhibition, % (tested at 7.5 µM) | 0.82% of 300,000 active | AID 1813 | alpha-synuclein 5'UTR reporter, inhibitor activity; in the data active means inhibition above about 60%; inconclusive means no clear call, values can overlap the other calls;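 further: H4 neuroglioblastoma cells stably carrying SNCA 5'UTR luciferase fusion; 0% = DMSO wells and 100% = positive control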
EBV LMP1 NFkB = Epstein-Barr LMP1 NF-kappaB reporter inhibition; LMP1-induced NF-kappaB luciferase reporter cells, luminescence; inhibition, % at 12.5 µM; 0.69% of 350,000 active; AID 504558; in the data active means inhibition above about 41%; inconclusive means no clear call, values can overlap the other calls;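 further: 0% = neutral control wells and 100% = reference inhibitor control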
MITF TRPM1 inh = MITF TRPM1 promoter inhibition in SK-MEL-5 cells | SK-MEL-5 TRPM1 promoter luciferase, 24 h | inhibition, % at 12.5 µM | 0.83% of 330,000 active | AID 488899;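 active means mean inhibition across replicates of 60% or more, whatever share of single replicates reaches that level; inconclusive means some that reach 60%, reason not given; inactive means mean inhibition across replicates below 60%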
PAX8 reporter = lowers PAX8-driven luciferase in RMG-I cells | 1.2% of 360,000 active | AID 652154 | RMG-I TPO-luciferase reporter, SteadyGlo, 24 h | inhibition, % at 12.6 µM;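 active means mean replicate inhibition at least 60% with every replicate also reaching 60%; inconclusive means only one of the two criteria is met; inactive means mean below 60% and not all replicates reaching 60%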;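 further: luciferase light reporting Pax8 driven TPO promoter activity; plate controls were median of neutral control wells for no effect and mitoxantrone controls for full effect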
Shn3 3UTR inh = reduces Shn3 3'UTR luciferase signal in osteoblasts | Clone20 osteoblast Shn3 3'UTR firefly luciferase, 24 h | 0.52% of 360,000 active | inhibition, % at 12.5 µM;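 active means mean inhibition of at least 75% with every replicate also reaching 75%; inconclusive means mean inhibition at least 75% but some replicate below; inactive means mean inhibition below 75%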;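 further: 0% = median of neutral control wells and 100% = pilot-screen positive control compound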
Numbers without * were called inactive. An excerpt weighted towards active compounds, which were near 2.1% of everything screened.

Cc1cccc(-n2ncc3c(N4CCCC4)ncnc32)c1 was read as aSyn 5UTR inh 29.3, EBV LMP1 NFkB 7.3, MITF TRPM1 inh -47.5 and Shn3 3UTR inh 11.2.
`Cc1ccc(-n2c(SCC(=O)N3CCCC3)nc3c(c2=O)SCC3)cc1` gave aSyn 5UTR inh 6.2.
Screening CCC(Oc1ccccc1)C(=O)NC1CCSC1=O (stereo not drawn) returned aSyn 5UTR inh -1.9, EBV LMP1 NFkB 65.7*, MITF TRPM1 inh -0.3, PAX8 reporter 16.3 and Shn3 3UTR inh -6.2.
Screening CC[n+]1c(/C=C/c2c[nH]c3ccccc23)ccc2cc(C)ccc21 returned EBV LMP1 NFkB 4.7, MITF TRPM1 inh 74.5* and PAX8 reporter 75.8*.
Screening CCc1ccc(N=CC23c4ccccc4C(c4ccccc42)C2C(=O)N(c4ccc(OC)cc4)C(=O)C23)cc1 (stereo not drawn) returned aSyn 5UTR inh -1.8, EBV LMP1 NFkB 14.0, MITF TRPM1 inh 10.7, PAX8 reporter 19.9 and Shn3 3UTR inh 15.6.
CCCCN1CC(COCc2ccccc2)Oc2cccc(Oc3ccccc3)c2S1(=O)=O (stereo not drawn) was read as EBV LMP1 NFkB -8.9, MITF TRPM1 inh -0.4, PAX8 reporter 37.4 and Shn3 3UTR inh 24.8.
Screening COC(=O)[C@@H]1C(c2ccccc2)(c2ccccc2)[C@@]1(C)C(=O)OC returned aSyn 5UTR inh 14.9, EBV LMP1 NFkB 4.6, MITF TRPM1 inh 10.9, PAX8 reporter -8.5 and Shn3 3UTR inh 1.1.
`CCOc1cc(C(=O)N/N=C/C(Br)=C/c2ccccc2)cc(OCC)c1OCC` gave aSyn 5UTR inh 104.5*, EBV LMP1 NFkB 0.9, MITF TRPM1 inh 33.4 and Shn3 3UTR inh 5.6.
`CCCC(=O)NC(c1ccccc1Cl)c1ccc2cccnc2c1O` (stereo not drawn) gave aSyn 5UTR inh 68.3*, EBV LMP1 NFkB 66.3*, PAX8 reporter 86.1* and Shn3 3UTR inh inconclusive.
NC(=O)c1c(NC(=O)CN2CCOCC2)sc2c1CCC2 was read as aSyn 5UTR inh -6.8, EBV LMP1 NFkB 0.9, MITF TRPM1 inh -9.6 and Shn3 3UTR inh 1.7.
`COc1cc(OC)cc(C(=O)N[C@H](C(=O)OCC(=O)c2ccc(C)c([N+](=O)[O-])c2)C(C)C)c1` gave EBV LMP1 NFkB 84.1*, MITF TRPM1 inh 5.0, PAX8 reporter -13.8 and Shn3 3UTR inh -10.5.
`Cc1ccc(S(=O)(=O)Nc2ccc3c(c2)C(=O)N([C@H](C)CO)C[C@H](C)[C@@H](CN(C)Cc2ccc(C(F)(F)F)cc2)OCCCC[C@@H](C)O3)cc1` gave PAX8 reporter 6.6.
Screening COCCn1c(C)cc(C(=O)COC(=O)C23CC4CC(CC(O)(C4)C2)C3)c1C returned aSyn 5UTR inh 30.5, EBV LMP1 NFkB 41.7*, MITF TRPM1 inh -2.2 and Shn3 3UTR inh -8.7.
For CC(=O)Oc1ccc(OC(C)=O)c(SCCCCCCl)c1 the results were aSyn 5UTR inh -60.2, EBV LMP1 NFkB -72.3, MITF TRPM1 inh 1.7, PAX8 reporter 14.7 and Shn3 3UTR inh 95.0*.
For O=C(O)CN1C(=O)/C(=C\c2cc(Br)ccc2OCc2ccccc2Cl)SC1=S the results were aSyn 5UTR inh -13.8, EBV LMP1 NFkB -10.9, MITF TRPM1 inh 10.3, PAX8 reporter 18.8 and Shn3 3UTR inh -5.8.
COC(=O)CCS(=O)(=O)c1nc(-c2ccccc2)cc(C(F)(F)F)n1 was read as aSyn 5UTR inh -73.2, EBV LMP1 NFkB -37.2, MITF TRPM1 inh 94.0* and Shn3 3UTR inh 76.1.
For C[C@@H]1CN([C@@H](C)CO)C(=O)c2cc(NC(=O)NC3CCCCC3)ccc2O[C@@H](C)CCCCO[C@H]1CN(C)Cc1ccc(C(F)(F)F)cc1 the results were PAX8 reporter 78.5*.
For Cn1ccnc1SCc1nc2c(cnn2-c2ccccc2)c(=O)[nH]1 the results were aSyn 5UTR inh 11.4, EBV LMP1 NFkB -1.3, MITF TRPM1 inh -5.7, PAX8 reporter 139.8* and Shn3 3UTR inh -22.4.
`CCOC(=O)/C=c1\s/c(=C\c2c(OC)ccc3ccccc23)c(=O)n1CC(=O)NCC1CCCO1` (stereo not drawn) gave aSyn 5UTR inh 70.8*, EBV LMP1 NFkB 8.8, MITF TRPM1 inh 11.8 and Shn3 3UTR inh 2.1.
CS(=O)c1nc(-c2ccc(Br)cc2)cc(-c2ccccc2)c1C#N (stereo not drawn) was read as aSyn 5UTR inh 120.1*, EBV LMP1 NFkB 12.8, MITF TRPM1 inh 78.0* and Shn3 3UTR inh 76.1.
`O=C(CN1C(=O)c2ccccc2C1=O)NNC1=NS(=O)(=O)c2ccccc21` gave aSyn 5UTR inh 21.5, EBV LMP1 NFkB 42.2*, MITF TRPM1 inh -9.4, PAX8 reporter -5.0 and Shn3 3UTR inh 4.1.
For COc1ccc(C2c3ccc4ccccc4c3Oc3ncn(Cc4ccco4)c(=N)c32)cc1OC (stereo not drawn) the results were aSyn 5UTR inh 1.5, EBV LMP1 NFkB 4.6, MITF TRPM1 inh 27.0, PAX8 reporter 11.7 and Shn3 3UTR inh 39.3.
For CC1CN(C(=O)c2cccc(S(=O)(=O)N3CCN(c4ccc(F)cc4)CC3)c2)CC(C)O1 (stereo not drawn) the results were aSyn 5UTR inh 11.6, EBV LMP1 NFkB 8.1, MITF TRPM1 inh 20.7, PAX8 reporter 17.0 and Shn3 3UTR inh -5.5.
Screening COc1ccc(NC(=O)C(=O)N/N=C/c2cccnc2)cc1 returned aSyn 5UTR inh -2.6, EBV LMP1 NFkB 1.2, MITF TRPM1 inh 3.5, PAX8 reporter -153.8 and Shn3 3UTR inh 18.3.
For O=C(c1cccc(F)c1)N1CCCCN2[C@H](C1)[C@H](c1ccc(-c3ccc(F)cc3)cc1)[C@@H]2CO the results were PAX8 reporter -4.1.
For COc1ccc2[nH]c(=O)c(CN(C(=O)c3ccncc3)C(C)C)cc2c1 the results were aSyn 5UTR inh 0.1, EBV LMP1 NFkB -27.2, MITF TRPM1 inh -3.1 and Shn3 3UTR inh -2.0.
`O=C(N/N=C/c1ccc(O)c2ncccc12)c1cccc(Br)c1` gave aSyn 5UTR inh 66.6*, EBV LMP1 NFkB -10.1, MITF TRPM1 inh 65.1*, PAX8 reporter 71.9* and Shn3 3UTR inh 90.9*.
`CC(C)(C)NC(=O)NC(=O)CN1CCN(c2ccc(O)cc2)CC1` gave aSyn 5UTR inh -9.1, EBV LMP1 NFkB -3.5, MITF TRPM1 inh 12.2, PAX8 reporter 9.7 and Shn3 3UTR inh 86.7*.
For C[C@@H]1CCCCO[C@H](CN(C)Cc2ccc(C(F)(F)F)cc2)[C@H](C)CN([C@H](C)CO)C(=O)c2cc(NC(=O)Nc3ccc(C(F)(F)F)cc3)ccc2O1 the results were PAX8 reporter -9.1.
For CC(C)c1ccc(NC(=S)NCc2cccs2)cc1 the results were aSyn 5UTR inh -85.7, EBV LMP1 NFkB -40.5, MITF TRPM1 inh -46.2 and Shn3 3UTR inh -50.3.
For O=c1cc(-c2ccccc2)oc2ccc3ccccc3c12 the results were EBV LMP1 NFkB 67.7*, PAX8 reporter 90.7* and Shn3 3UTR inh 62.8.
`c1ccc(Nc2ccccc2Nc2ccccn2)nc1` gave aSyn 5UTR inh -63.0, EBV LMP1 NFkB 2.6, MITF TRPM1 inh 1.6 and Shn3 3UTR inh 12.0.
